# Measured values from PubChem BioAssay (NCATS).
# Records with an inconclusive call do not appear. A call without a number means that no potency is given here. Active and inactive are the calls of the source. Calls come from the whole dose curve; as a rule, active = well fitted curve in the direction sought with a large enough effect; inconclusive = small, poorly fitted or top-dose-only effect, or another doubt; inactive = no such curve, though single readings can be large; an effect the other way counts as inactive or inconclusive.
# How the values were obtained:
# [1] = qHTS assay to identify small molecule inhibitors of chordoma cells - UCH-1 (AID 1259355); note: nearly all actives have a fitted effect of over 55% in size; note: potency is the fitted concentration of half-maximal effect; series mostly up to about 46 µM
# Method in brief: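 800 cells/well, overnight attach; compounds pinned at 15 concs, then auranofin/camptothecin/doxorubicin/rubitecan/topotecan combo added; 48hr 37 C, 5% CO2; CellTiter-Glo, 30min RT, luminescence.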
# [2] = qHTS assay to identify small molecule inhibitors of chordoma cells - UCH-2 (AID 1259356); note: potency is the fitted concentration of half-maximal effect
# [3] = Identifying Small Molecule Inhibitors of Pancreatic Cancer Stem Cells (A2780, Spheroid) (AID 1259357); conditions: Potency: A2780 spheroid viability;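 note: compound exposure lasted 48 h before the ATP luminescence read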
# Method in brief: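 Viability is scored by CellTiter-Glo luminescence 48 h after dosing, expressed as percent activity against vehicle and no-cell references. Spheroid formats rely on cells cultured 14 days in stem cell media beforehand.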
# [4] = Identifying Small Molecule Inhibitors of Pancreatic Cancer Stem Cells (SN12C, Adherent) (AID 1259358);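 note: cell survival measured after 48 h of compound exposure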
# Method in brief: (§1)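 Adherent (2D) versus sphere (3D) formats; spheres generated 14 d in SCM beforehand. Compound transferred by pin tool after 4 h, 48 h incubation, CellTiter-Glo endpoint.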
# [5] = Identifying Small Molecule Inhibitors of Pancreatic Cancer Stem Cells (A278, Adherent) (AID 1259361);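 note: viability read after 48 h compound exposure; nearly all actives have a fitted effect of over 35% in size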
# Method in brief: as §1
# [6] = Identifying Small Molecule Inhibitors of Pancreatic Cancer Stem Cells (Panc1, Spheroid) (AID 1259359);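 note: compound exposure lasted 48 h before reading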
# Method in brief: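 Monolayer and spheroid cultures are compared. Spheroids form over 14 days in stem cell medium on hydrogel-coated low-attachment plates, then are exposed to compound for 48 h before CellTiter-Glo luminescence.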
smiles,measurement,setting,value
C[C@]12O[C@H](C[C@]1(O)CO)n1c3ccccc3c3c4c(c5c6ccccc6n2c5c31)CNC4=O,Potency,[1],11.2 µM (active)
same,Potency,[2],10.3 µM (active)
Cc1cn([C@H]2C[C@H](O)[C@@H](CO)O2)c(=O)[nH]c1=O,Potency,[1],inactive
same,Potency,[2],inactive
CC1(C)S[C@@H]2[C@H](NC(=O)C(N)c3ccccc3)C(=O)N2[C@H]1C(=O)OC1OC(=O)c2ccccc21 (some centres not stated),Potency,[1],inactive
same,Potency,[2],inactive
COc1cc(-c2ccc(-[n+]3nc(-c4ccccc4)nn3-c3ccc([N+](=O)[O-])cc3)c(OC)c2)ccc1-[n+]1nc(-c2ccccc2)nn1-c1ccc([N+](=O)[O-])cc1,Potency,[1],31.6 µM (active)
same,Potency,[2],9.2 µM (active)
CCOC(C)=O,Potency,[1],inactive
same,Potency,[2],inactive
O=C(Nc1ccc(Br)cc1)c1cc(Br)c(Br)s1,Potency,[1],inactive
same,Potency,[2],inactive
CN1C(=O)CN2CCc3ccccc3C2c2cc(Cl)ccc21 (configuration not stated),Potency,[1],inactive
same,Potency,[2],inactive
Nc1ncnc2c1ncn2[C@@H]1O[C@H](COP(=O)(O)OP(=O)(O)OP(=O)(O)O)[C@@H](O)[C@H]1O,Potency,[1],inactive
same,Potency,[2],inactive
COc1ccc(CCNC[C@H](O)c2ccc(O)cc2)cc1OC,Potency,[1],inactive
same,Potency,[2],inactive
CO[C@H]1C=CO[C@@]2(C)Oc3c(C)c(O)c4c(O)c(c(/C=N/N5CCN(C6CCCC6)CC5)c(O)c4c3C2=O)NC(=O)/C(C)=C\C=C[C@H](C)[C@H](O)[C@@H](C)[C@@H](O)[C@@H](C)[C@H](OC(C)=O)[C@@H]1C,Potency,[1],inactive
same,Potency,[2],inactive
CCOc1ccc(N=Nc2ccc(N)cc2N)cc1,Potency,[1],inactive
same,Potency,[2],inactive
C/C1=C2N=C(/C=C3N=C(/C(C)=C4\[N-][C@@](C)([C@@H]5N=C1[C@](C)(CCC(=O)NCC(C)OP(=O)(O)O[C@H]1[C@@H](O)[C@@H](n6cnc7cc(C)c(C)cc76)O[C@@H]1CO)[C@H]5CC(N)=O)[C@@](C)(CC(N)=O)[C@@H]4CCC(N)=O)[C@@](C)(CC(N)=O)[C@@H]\3CCC(N)=O)C(C)(C)[C@@H]/2CCC(N)=O.CC(=O)O.[Co] (some centres not stated),Potency,[1],inactive
same,Potency,[2],inactive
CCCCCCCCCCCCCCCC(=O)OCC(COC(=O)CCCCCCCCCCCCCCC)OC(=O)CCCCCCCCCCCCCCC,Potency,[1],inactive
same,Potency,[2],inactive
CC[N+](CC)(CC)CCC(O)(c1ccccc1)C1CCCCC1 (configuration not stated),Potency,[1],inactive
same,Potency,[2],inactive
CC(C)(C)NC(=O)[C@@H]1C[C@@H]2CCCC[C@@H]2CN1C[C@@H](O)[C@H](Cc1ccccc1)NC(=O)[C@H](CC(N)=O)NC(=O)c1ccc2ccccc2n1,Potency,[1],inactive
same,Potency,[2],inactive
CNC(C)[C@@H]1CC[C@@H](N)[C@@H](O[C@H]2[C@H](O)[C@@H](O[C@H]3OC[C@](C)(O)[C@H](NC)[C@H]3O)[C@H](N)C[C@@H]2N)O1 (some centres not stated),Potency,[1],inactive
same,Potency,[2],inactive
Cc1cc(/C=C/c2ccc3cc(N(C)C)ccc3[n+]2C)c(C)n1-c1ccccc1,Potency,[1],5.01 µM (active)
same,Potency,[2],inactive
C#CCOc1ccc2c(C)cc(=O)oc2c1,Potency,[1],inactive
same,Potency,[2],inactive
CC(C)(C)C1(O)CCN2CC3c4ccccc4CCc4cccc(c43)C2C1 (configuration not stated),Potency,[1],inactive
same,Potency,[2],inactive
O=C(COc1ccc(Cl)cc1)OCCNC12CC3CC(CC(C3)C1)C2,Potency,[1],inactive
same,Potency,[2],inactive
CO/N=C(\C(=O)N[C@@H]1C(=O)N2C(C(=O)O)=C(CSc3cnns3)CS[C@H]12)c1csc(N)n1,Potency,[1],inactive
same,Potency,[2],inactive
CC(NNC(=O)c1ccccc1)c1ccccc1 (configuration not stated),Potency,[1],inactive
same,Potency,[2],inactive
COC(F)(F)C(Cl)Cl,Potency,[1],inactive
same,Potency,[2],inactive
C[C@@H]1[C@H](O)[C@@H](C)/C=C/C=C\C=C\C=C\C=C\C=C\C=C\[C@H](O[C@@H]2O[C@H](C)[C@@H](O)[C@H](N)[C@@H]2O)C[C@@H]2O[C@](O)(C[C@@H](O)C[C@@H](O)[C@H](O)CC[C@@H](O)C[C@@H](O)CC(=O)O[C@H]1C)C[C@H](O)[C@H]2C(=O)O (stereo in doubt),Potency,[1],inactive
same,Potency,[2],inactive
COC(=O)C1=C(C#N)NC(C)=C(C(=O)OC(C)C)C1c1cccc([N+](=O)[O-])c1 (configuration not stated),Potency,[1],inactive
same,Potency,[2],inactive
CCCCCCCCCCCCCCCCCCOP(=O)([O-])OC1CC[N+](C)(C)CC1,Potency,[3],inactive
same,Potency,[4],inactive
same,IC50 (viability decrease),[5],8.12 µM (active)
O=C(O)CC/C=C\CC[C@H]1[C@@H](N2CCCCC2)[C@@H](O)C[C@@H]1OCc1ccc(-c2ccccc2)cc1,Potency,[4],inactive
same,Potency,[6],inactive
same,IC50 (viability decrease),[5],inactive
Cc1nnc(C(C)C)n1C1CC2CCC(C1)N2CC[C@H](NC(=O)C1CCC(F)(F)CC1)c1ccccc1 (some centres not stated),Potency,[4],inactive
